Source: the supplement of paper PMC10849652
Of roughly 8,800 targets only a part is listed; those with a hit were picked by preference. About 0.5% of all pairs of compound and target were hits.

What was measured:
Test in all cases: log2 fold change, soluble protein after heating vs DMSO (PISA); higher = thermal stabilisation; K562 lysate, 10 uM; active = over 0.2 and 3.5 SD of the protein, either way, in both replicates (recomputed)
erlotinib = compound: C#Cc1cccc(Nc2ncnc3cc(OCCOC)c(OCCOC)cc23)c1 [erlotinib]
Outline: (§1)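 Values give the log-two fold change in thermal stability against solvent controls, from duplicates. Crude K562 extract at 1 mg/mL protein, made by dounce homogenisation in PBS pH 7.4 with 1 mM MgCl2, was treated with 10 μM compound for 30 min. After 3 min heating across 48°C-58°C, aliquots were pooled, adjusted to 0.5% NP-40 at 4°C and centrifuged at 21,000xg for 90 min. The supernatant was measured by TMTpro 16plex LC-MS/MS with channel sums equalised.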

[1] = compound: C/C(=N\NC(=O)C1=CC(=CC=C1)S(=O)(=O)N2CCOCC2)/C3=C(C=CC(=C3)Cl)O
Outline: as §1

[2] = compound: C1=CC(=CC=C1C2=NC3=C(N2)C=C(C=C3)C(=O)N)OC4=CC=C(C=C4)Cl
Outline: as §1

[3] = compound: C1=CC2=C(C=CC(=C2)/C=C\3/C(=O)NC(=NCC4=CC=CS4)S3)N=C1
Outline: as §1

[4] = compound: C1=CC2=NC=CN=C2C=C1/C=C/3\C(=O)NC(=O)S3
Outline: as §1

[5] = compound: C1=CC=C(C=C1)C2=NC(=C(N2)C3=CC=NC=C3)C4=CC(=C(C=C4)Cl)O
Outline: as §1

[6] = compound: C1=CC=C2C(=C1)C3=NNC4=CC=CC(=C43)C2=O
Outline: as §1

[7] = compound: C1CCN(C1)C(=O)NC2=CC=CC(=C2)NC3=NC=C(C(=N3)NCCC4=CN=CN4)Br
Outline: as §1

[8] = compound: C1CN(CCC1(CC2=CC=C(C=C2)Cl)N)C3=NC=NC4=C3C=CN4
Outline: as §1

IRAK-1-4 Inhibitor I = compound: C1COCCN1CCN2C3=CC=CC=C3N=C2NC(=O)C4=CC(=CC=C4)[N+](=O)[O-] [IRAK-1-4 Inhibitor I]
Outline: as §1

ibrutinib = compound: C=CC(=O)N1CCC[C@@H](n2nc(-c3ccc(Oc4ccccc4)cc3)c3c(N)ncnc32)C1 [ibrutinib]
Outline: as §1

[9] = compound: CC(=O)c1cnc2ccc(-c3cc(Cl)c(O)c(Cl)c3)nc2c1N[C@H]1CC[C@H](CN(C)C)CC1
Outline: as §1

ralimetinib = compound: CC(C)(C)Cn1c(N)nc2ccc(-c3[nH]c(C(C)(C)C)nc3-c3ccc(F)cc3)nc21 [ralimetinib]
Outline: as §1

[10] = compound: CC(C)(O)CC(=O)NCCn1ccc2ncnc(Nc3ccc(Oc4cccc(C(F)(F)F)c4)c(Cl)c3)c21
Outline: as §1

[11] = compound: CC(C)C1=C2N=C(C=C(N2N=C1)NCC3=CC=CC=C3)NCCCCCCN
Outline: as §1

[12] = compound: CC1=C(C(CC(=O)N1)C2=CC=C(C=C2)C(F)(F)F)C(=O)NC3=C(C=C4C(=C3)C=NN4)F
Outline: as §1

[13] = compound: CC1=C(C2=C(C=C1)C(=O)C3=CC=CC=C3N2CCCN)C
Outline: as §1

[14] = compound: CC1=C(C=C(C=C1)NC(=O)C2=CC(=CC=C2)C(C)(C)C#N)NC3=CC4=C(C=C3)N=CN(C4=O)C
Outline: as §1

[15] = compound: CC1=C(C=C(C=C1)NC(=O)C2=CC(=CC=C2)N(C)C)NC(=O)C3=CC=C(C=C3)O
Outline: as §1

[16] = compound: CC1=CC=C(C=C1)SC2=C3C=C(SC3=CN=C2)C(=O)N
Outline: as §1

Measured: log2 fold change

CEP76 (UniProt Q8TAP6)
UniProt Q8TAP6, sequence (Q8TAP6 whole entry, looked up): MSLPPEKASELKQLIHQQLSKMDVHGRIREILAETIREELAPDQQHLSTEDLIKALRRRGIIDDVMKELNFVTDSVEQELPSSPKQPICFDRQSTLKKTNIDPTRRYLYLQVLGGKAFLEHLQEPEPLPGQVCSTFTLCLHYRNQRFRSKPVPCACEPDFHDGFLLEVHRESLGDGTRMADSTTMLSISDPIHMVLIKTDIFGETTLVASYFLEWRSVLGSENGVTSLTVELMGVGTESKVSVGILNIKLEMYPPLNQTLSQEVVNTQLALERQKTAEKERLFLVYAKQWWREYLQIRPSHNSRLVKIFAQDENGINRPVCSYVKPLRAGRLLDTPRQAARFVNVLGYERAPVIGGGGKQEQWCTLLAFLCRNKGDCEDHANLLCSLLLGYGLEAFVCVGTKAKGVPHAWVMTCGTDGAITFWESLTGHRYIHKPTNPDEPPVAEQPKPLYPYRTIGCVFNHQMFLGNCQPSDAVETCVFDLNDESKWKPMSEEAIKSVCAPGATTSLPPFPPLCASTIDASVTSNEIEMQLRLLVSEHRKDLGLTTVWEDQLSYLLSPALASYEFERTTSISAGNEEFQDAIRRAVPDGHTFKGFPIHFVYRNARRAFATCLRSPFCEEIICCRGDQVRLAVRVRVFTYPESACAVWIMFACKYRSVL
inactive: erlotinib 0.005 | [1] -0.033 | [2] 0.012 | [3] 0.053 | [4] -0.072 | [5] -0.003 | [6] 0.052 | [7] -0.002 | [8] 0 | IRAK-1-4 Inhibitor I 0.056 | ibrutinib -0.004 | [9] 0.081 | ralimetinib 0.019 | [10] 0.003 | [11] -0.002 | [12] -0.019 | [13] -0.063 | [14] 0.051 | [15] 0 | [16] -0.005

CELF2 isoform 3 (UniProt O95319)
UniProt O95319, sequence (O95319 whole entry, looked up): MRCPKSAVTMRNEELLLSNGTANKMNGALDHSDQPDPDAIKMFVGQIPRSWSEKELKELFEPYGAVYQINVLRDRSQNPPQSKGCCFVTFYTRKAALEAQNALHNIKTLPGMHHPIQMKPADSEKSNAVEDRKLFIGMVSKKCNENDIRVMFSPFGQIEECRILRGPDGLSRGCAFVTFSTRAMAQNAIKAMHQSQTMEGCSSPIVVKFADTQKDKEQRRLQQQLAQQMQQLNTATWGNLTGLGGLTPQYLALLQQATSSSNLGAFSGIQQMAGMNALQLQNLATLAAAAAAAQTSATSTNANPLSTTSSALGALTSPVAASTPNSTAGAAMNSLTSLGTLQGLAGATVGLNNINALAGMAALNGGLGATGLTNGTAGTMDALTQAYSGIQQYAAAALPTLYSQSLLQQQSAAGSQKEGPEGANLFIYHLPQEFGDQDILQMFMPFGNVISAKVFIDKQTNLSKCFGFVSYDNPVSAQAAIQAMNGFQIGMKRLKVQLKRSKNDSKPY
inactive: erlotinib -0.111 | [1] -0.041 | [2] -0.041 | [3] -0.004 | [4] -0.024 | [5] 0.007 | [6] -0.012 | [7] -0.053 | [8] 0.041 | IRAK-1-4 Inhibitor I -0.029 | ibrutinib -0.016 | [9] 0.062 | ralimetinib -0.019 | [10] -0.015 | [11] 0.001 | [12] 0.025 | [13] 0.01 | [15] 0.018 | [16] 0.014
active: [14] -0.413

CHD1L (UniProt Q86WJ1)
UniProt Q86WJ1, sequence (Q86WJ1 whole entry, looked up): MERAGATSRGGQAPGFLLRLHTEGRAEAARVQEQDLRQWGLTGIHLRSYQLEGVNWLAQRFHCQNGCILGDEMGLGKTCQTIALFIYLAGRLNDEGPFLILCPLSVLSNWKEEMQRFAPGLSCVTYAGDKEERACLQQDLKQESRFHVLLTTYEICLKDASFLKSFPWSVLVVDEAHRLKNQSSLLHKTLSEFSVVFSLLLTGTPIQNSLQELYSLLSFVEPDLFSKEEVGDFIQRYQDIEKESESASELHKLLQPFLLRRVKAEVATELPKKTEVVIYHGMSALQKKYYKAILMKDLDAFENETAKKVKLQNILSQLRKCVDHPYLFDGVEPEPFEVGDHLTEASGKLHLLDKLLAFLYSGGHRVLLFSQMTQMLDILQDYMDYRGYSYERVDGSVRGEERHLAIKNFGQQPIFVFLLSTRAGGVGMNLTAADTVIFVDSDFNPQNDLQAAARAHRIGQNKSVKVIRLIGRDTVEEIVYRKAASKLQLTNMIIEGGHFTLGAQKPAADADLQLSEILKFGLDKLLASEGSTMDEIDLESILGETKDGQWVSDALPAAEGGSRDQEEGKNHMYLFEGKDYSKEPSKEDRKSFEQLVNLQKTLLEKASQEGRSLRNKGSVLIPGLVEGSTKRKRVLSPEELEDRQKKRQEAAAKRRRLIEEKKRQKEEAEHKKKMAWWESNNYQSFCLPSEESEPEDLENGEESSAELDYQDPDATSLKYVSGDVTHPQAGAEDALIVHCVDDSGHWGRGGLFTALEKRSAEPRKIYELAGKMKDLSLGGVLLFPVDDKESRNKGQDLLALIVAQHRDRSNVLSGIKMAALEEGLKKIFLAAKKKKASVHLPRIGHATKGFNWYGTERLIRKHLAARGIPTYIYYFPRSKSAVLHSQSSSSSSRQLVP
inactive: erlotinib -0.017 | [1] 0.007 | [2] -0.028 | [3] 0.036 | [4] 0.031 | [5] -0.014 | [6] -0.054 | [7] -0.012 | [8] 0.013 | IRAK-1-4 Inhibitor I 0.003 | ibrutinib -0.032 | [9] 0.03 | ralimetinib 0.024 | [10] -0.011 | [11] -0.001 | [12] 0.008 | [13] -0.043 | [14] 0.029 | [15] 0.061 | [16] 0.019

CASC4 (UniProt Q6P4E1)
UniProt Q6P4E1, sequence (Q6P4E1 whole entry, looked up): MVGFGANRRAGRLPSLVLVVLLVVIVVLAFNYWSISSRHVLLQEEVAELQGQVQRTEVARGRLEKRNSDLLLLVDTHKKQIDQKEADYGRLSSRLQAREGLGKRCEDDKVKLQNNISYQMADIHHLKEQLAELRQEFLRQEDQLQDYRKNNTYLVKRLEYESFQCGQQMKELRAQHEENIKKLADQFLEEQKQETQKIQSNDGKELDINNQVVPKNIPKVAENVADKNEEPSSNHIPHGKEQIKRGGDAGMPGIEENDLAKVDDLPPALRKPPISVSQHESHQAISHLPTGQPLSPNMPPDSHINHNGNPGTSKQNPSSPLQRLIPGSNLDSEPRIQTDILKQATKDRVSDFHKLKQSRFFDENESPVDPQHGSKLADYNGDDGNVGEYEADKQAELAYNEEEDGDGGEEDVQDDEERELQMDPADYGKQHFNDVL
inactive: erlotinib -0.005 | [1] 0.004 | [2] -0.035 | [3] 0.003 | [4] -0.049 | [5] -0.02 | [6] -0.119 | [7] -0.013 | [8] 0.047 | IRAK-1-4 Inhibitor I -0.008 | ibrutinib 0.001 | [9] -0.032 | ralimetinib -0.029 | [10] -0.008 | [11] -0.012 | [12] -0.055 | [13] 0.057 | [14] -0.016 | [15] 0.029 | [16] -0.036
